Measurements taken from PubChem BioAssay (Tox21).
Values joined by “and” are separate entries in the source; they are usually repeats but may differ in a detail not shown here. Equal entries are not always repeated. Inconclusive results are not listed. More than one record can exist for a structure, and the calls need not agree. Active and inactive are the calls of the source. Calls follow the shape of the dose curve; as a rule, active = well fitted curve in the direction sought with a large enough effect in the repeat runs; inconclusive = weak or mixed curves; inactive = no such curve, though single readings can be large; an effect the other way counts as inactive or inconclusive.

Columns and labels:
[1] = qHTS RealTime-Glo MT Cell Viability Assay in HepG2 cells - 8 hour (AID 1224873); also: nearly all actives have a fitted effect of over 55% in size; also: potency is read from the fitted curve at half-maximal effect
How it was run: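 Real-time viability: cells seeded at 600 per well together with NanoLuc and cell-permeant prosubstrate, compounds added after 5 h incubation. Luminescence tracked at 0, 8, 16, 24, 32 and 40 h of exposure.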

[2] = qHTS RealTime-Glo MT Cell Viability Assay in HEK293 cells - 40 hour (AID 1224874); settings: RealTime-Glo luminescence; max response: stronger effect = lower value; also: nearly all actives have a fitted effect of over 50% in size; also: potency is read from the fitted curve at half-maximal effect
How it was run: (§1)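 Measured as luminescence from the same continuously cultured HEK293 wells at successive time points (0, 8, 16, 24, 32, 40 h) after compound addition. Reagent present from seeding; dosing at 5 h; incubation 37 C.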

[3] = A CellTox Green Cytotoxicity Assay to monitor cytotoxicity in HEK293 cells - 24 hour (AID 1224875); also: series mostly up to about 77 µM; nearly all actives have a fitted effect of over 45% in size
How it was run: (§2)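 Homogeneous no-lysis format: HEK293 cell suspension mixed with CellTox Green reagent, seeded, incubated 5 h at 37 C/5% CO2, then dosed by pintool with compound in DMSO.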

[4] = A CellTox Green Cytotoxicity Assay to monitor cytotoxicity in HepG2 cells - 16 hour (AID 1224876); also: nearly all actives have a fitted effect of over 45% in size
How it was run: (§3)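 Fluorescent DNA-binding dye, 600 HepG2 cells/well, 5 h preincubation then compound in DMSO; same plates read at 0–40 h, 37 C.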

[5] = qHTS RealTime-Glo MT Cell Viability Assay in HEK293 cells - 0 hour (AID 1224880); also: top concentration of the series differs between compounds; nearly all actives have a fitted effect of over 45% in size
How it was run: as §1

[6] = A CellTox Green Cytotoxicity Assay to monitor cytotoxicity in HEK293 cells - 32 hour (AID 1224881); also: nearly all actives have a fitted effect of over 40% in size; also: potency is read from the fitted curve at half-maximal effect
How it was run: as §2

[7] = A CellTox Green Cytotoxicity Assay to monitor cytotoxicity in HepG2 cells - 0 hour (AID 1224882); also: nearly all actives have a fitted effect of over 35% in size
How it was run: as §3

[8] = A CellTox Green Cytotoxicity Assay to monitor cytotoxicity in HepG2 cells - 32 hour (AID 1224883); also: nearly all actives have a fitted effect of over 50% in size; also: potency is read from the fitted curve at half-maximal effect
How it was run: as §3

[9] = A CellTox Green Cytotoxicity Assay to monitor cytotoxicity in HEK293 cells - 8 hour (AID 1224884); also: nearly all actives have a fitted effect of over 35% in size; also: potency is read from the fitted curve at half-maximal effect
How it was run: as §2

[10] = qHTS RealTime-Glo MT Cell Viability Assay in HepG2 cells - 16 hour (AID 1224885); also: nearly all actives have a fitted effect of over 50% in size; also: potency is read from the fitted curve at half-maximal effect
How it was run: (§4)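 Viability was tracked continuously by NanoLuc luminescence from prosubstrate reduced by living HepG2 cells, at successive time points over 40 h of compound exposure. Cells with reagent were preincubated 5 h at 37 °C before compound addition.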

[11] = qHTS RealTime-Glo MT Cell Viability Assay in HEK293 cells - 24 hour (AID 1224886); also: nearly all actives have a fitted effect of over 50% in size; also: potency is read from the fitted curve at half-maximal effect; as to activity change, negative = cytotoxicity: top concentration of the series differs between compounds
How it was run: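 Viability tracked continuously by luminescence as live cells reduce a prosubstrate for NanoLuc; HEK293 cells preincubated 5 h, compound-treated at 37 C, and read at 0, 8, 16, 24, 32 and 40 h.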

[12] = qHTS RealTime-Glo MT Cell Viability Assay in HEK293 cells - 8 hour (AID 1224887); also: nearly all actives have a fitted effect of over 50% in size; also: potency is read from the fitted curve at half-maximal effect; as to activity change, negative = cytotoxicity: top concentration of the series differs between compounds
How it was run: as §1

[13] = A CellTox Green Cytotoxicity Assay to monitor cytotoxicity in HEK293 cells - 16 hour (AID 1224888); also: nearly all actives have a fitted effect of over 35% in size; also: potency is read from the fitted curve at half-maximal effect
How it was run: as §2

[14] = qHTS RealTime-Glo MT Cell Viability Assay in HepG2 cells - 0 hour (AID 1224889); also: nearly all actives have a fitted effect of over 50% in size
How it was run: as §4

[15] = A CellTox Green Cytotoxicity Assay to monitor cytotoxicity in HepG2 cells - 8 hour (AID 1224890); also: nearly all actives have a fitted effect of over 45% in size; also: potency is read from the fitted curve at half-maximal effect
How it was run: as §3

[16] = qHTS assay to identify small molecule antagonists of the estrogen receptor alpha (ER-alpha) signaling pathway using the BG1 cell line in the presence of 0.1 nM 17-beta-estradiol - cell viability counter screen (AID 1259241); also: nearly all actives have a fitted effect of over 40% in size; also: potency is read from the fitted curve at half-maximal effect
How it was run: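 Cells were plated and left 24 hr, compounds in DMSO were pinned in, 17beta-estradiol was added to 0.1 nM final, and after 22 hr CellTiter-Fluor reagent was added for 30 min before fluorescence was read.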

[17] = qHTS assay to identify small molecule antagonists of the androgen receptor (AR) signaling pathway using the MDA cell line in the presence of 0.5 nM R1881 - cell viability counter screen (AID 1259242); also: nearly all actives have a fitted effect of over 45% in size; also: potency is read from the fitted curve at half-maximal effect
How it was run: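 Human breast carcinoma MDA-kb2 cells, cultured without CO2, receive compounds alongside 0.5 nM (final) R1881 agonist. After 16 hr at 37C, viability is taken as live-cell protease signal.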

[18] = qHTS RealTime-Glo MT Cell Viability Assay in HepG2 cells - 32 hour (AID 1224877); also: nearly all actives have a fitted effect of over 55% in size; also: potency is read from the fitted curve at half-maximal effect
How it was run: as §4

[19] = A CellTox Green Cytotoxicity Assay to monitor cytotoxicity in HepG2 cells - 24 hour (AID 1224878); also: nearly all actives have a fitted effect of over 45% in size; also: potency is read from the fitted curve at half-maximal effect
How it was run: as §3

[20] = A CellTox Green Cytotoxicity Assay to monitor cytotoxicity in HepG2 cells - 40 hour (AID 1224879); also: nearly all actives have a fitted effect of over 40% in size; also: potency is read from the fitted curve at half-maximal effect
How it was run: as §3
% is scaled to controls: 0 for no effect and ±100 for the full control effect.

FC(F)(F)c1cccc(Cl)c1
inactive: Potency [1] | max response [2] -5.72% | Potency [3] | Potency [4] | Potency [5] | Potency [6] | Potency [7] | Potency [8] | Potency [9] | Potency [10] | Potency [11] | Potency [12] | Potency [13] | Potency [14] | Potency [15] | Potency [16] | Potency [17]

Cc1ccc(C(=O)O)cc1
inactive: Potency [1] | max response [2] 10% | Potency [3] | Potency [18] | Potency [5] | Potency [6] | Potency [7] | Potency [9] | Potency [10] | Potency [11] | Potency [12] | Potency [13] | Potency [14] | Potency [15] | Potency [16]

C#C[C@]1(O)CC[C@H]2[C@@H]3[C@H](C)CC4=C(CCC(=O)C4)[C@H]3CC[C@@]21C
inactive: Potency [1] | Potency [3] | Potency [4] | Potency [18] | Potency [19] | Potency [20] | Potency [5] | Potency [6] | Potency [7] | Potency [8] | Potency [9] | Potency [10] | Potency [11] | Potency [12] | Potency [13] | Potency [14] | Potency [15] | Potency [16] | Potency [17]

COc1cc2nc(N3CCN(C(=O)c4ccco4)CC3)nc(N)c2cc1OC
inactive: viability change, negative = cytotoxic [1] -0.626% [at 15.8 µM] | max response [2] -18.8% | activity change [3] 21% [at 15.8 µM, stronger effect = higher value] | cytotoxicity increase [4] 29.2% [at 15.8 µM] | activity change, negative = cytotoxicity [5] 4.25% [at 15.8 µM] | cytotoxicity increase [6] 43.4% [at 15.8 µM] | cytotoxicity increase [9] -2.23% [at 15.8 µM] | activity change, negative = cytotoxicity [11] -15.4% [at 15.8 µM] | activity change, negative = cytotoxicity [12] -21.9% [at 15.8 µM] | activity change [13] 1.13% [at 15.8 µM, stronger effect = higher value] | activity change, negative = cytotoxicity [14] 8.34% [at 15.8 µM] | activity change, negative = cytotoxicity [16] 2.36% [at 19 µM]
active: Potency [19] 7.37 µM | Potency [20] 10.4 µM | Potency [8] 10.4 µM

[Cu+]
active: Potency [18] 49 µM
inactive: Potency [1] | Potency [3] | Potency [4] | Potency [19] | Potency [20] | Potency [5] | Potency [6] | Potency [7] | Potency [8] | Potency [9] | Potency [10] | Potency [12] | Potency [13] | Potency [14] | Potency [16] | Potency [17]

Cc1ccc(C)cc1
inactive: Potency [1] | max response [2] 12.3% | Potency [3] | Potency [4] | Potency [19] | Potency [5] | Potency [6] | Potency [7] | Potency [8] | Potency [9] | Potency [10] | Potency [11] | Potency [12] | Potency [13] | Potency [15] | Potency [16] | Potency [17]

Cl[Si](Cl)(c1ccccc1)c1ccccc1
inactive: Potency [1] | max response [2] -3.91% | Potency [4] | Potency [19] | Potency [20] | Potency [5] | Potency [7] | Potency [8] | Potency [10] | Potency [11] | Potency [12] | Potency [15] | Potency [16] | Potency [17]

COc1cccc2c1C(=O)c1c(O)c3c(c(O)c1C2=O)C[C@@](O)(C(C)=O)C[C@@H]3O[C@H]1C[C@H](N)[C@H](O)[C@H](C)O1
inactive and 30.1 nM (active): Potency [8]
inactive: Potency [4] | Potency [20] | Potency [5] | Potency [7] | Potency [14]
43.9 µM (active) and inactive: Potency [6]
active: Potency [1] 49.3 µM | Potency [2] 62 nM and 3 nM | Potency [18] 22 µM | Potency [9] 39.1 µM | Potency [10] 43.9 µM and 23.9 µM | Potency [11] 110 nM and 4.8 nM | Potency [12] 15.6 µM and 21.3 µM | Potency [13] 39.1 µM | Potency [15] 55.3 µM | Potency [16] 30.8 µM and 13.3 µM | Potency [17] 48.9 µM

CCCCCCCCCCCCOC(=O)c1ccc(O)cc1
inactive: Potency [1] | Potency [3] | Potency [4] | Potency [18] | Potency [19] | Potency [20] | Potency [5] | Potency [6] | Potency [7] | Potency [8] | Potency [9] | Potency [10] | Potency [13] | Potency [15]

CN(C)Cc1ccccc1O
inactive: Potency [1] | max response [2] 3.13% | Potency [3] | Potency [4] | Potency [19] | Potency [20] | Potency [5] | Potency [6] | Potency [7] | Potency [8] | Potency [9] | Potency [11] | Potency [12] | Potency [13] | Potency [16] | Potency [17]

OC1CCC(C2CCCCC2)CC1 (configuration not stated)
inactive: Potency [1] | max response [2] -6.69% | Potency [3] | Potency [18] | Potency [5] | Potency [6] | Potency [7] | Potency [9] | Potency [10] | Potency [12] | Potency [13] | Potency [14] | Potency [15] | Potency [16] | Potency [17]
